This is one part of the list. Values without a mark were called inactive. Rule as the data show it: active = inhibition above about 32%; inactive = the rest.

In the assay the target is Mu-type opioid receptor (Homo sapiens) + Delta-type opioid receptor (Homo sapiens) (UniProt P35372+P41143). In words: inverse agonists of MOR-DOR heterodimerization, confirmation, cell-based, luminescence (AID 504900).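 Also: 0% = cells with DMSO and 100% = wells lacking cells with DMSO.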 The following applies: cells expressing OPRM1/OPRD1 heterodimer, at 9.3 µM, active compounds read high.
Sequence of Mu-type opioid receptor (Homo sapiens) + Delta-type opioid receptor (Homo sapiens) (P35372 whole entry, looked up): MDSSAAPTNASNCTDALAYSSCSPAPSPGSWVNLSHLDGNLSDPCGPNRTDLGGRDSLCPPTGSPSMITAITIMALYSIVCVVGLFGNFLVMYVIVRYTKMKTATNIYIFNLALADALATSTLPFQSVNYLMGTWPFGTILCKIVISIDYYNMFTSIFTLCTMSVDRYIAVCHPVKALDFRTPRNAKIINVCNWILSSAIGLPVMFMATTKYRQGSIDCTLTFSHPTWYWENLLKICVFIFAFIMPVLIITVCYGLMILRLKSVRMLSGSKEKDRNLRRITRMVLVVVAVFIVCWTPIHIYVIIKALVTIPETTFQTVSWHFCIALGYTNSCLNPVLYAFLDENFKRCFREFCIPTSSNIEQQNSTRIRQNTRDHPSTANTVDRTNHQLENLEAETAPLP
Sequence of Mu-type opioid receptor (Homo sapiens) + Delta-type opioid receptor (Homo sapiens) (P41143 whole entry, looked up): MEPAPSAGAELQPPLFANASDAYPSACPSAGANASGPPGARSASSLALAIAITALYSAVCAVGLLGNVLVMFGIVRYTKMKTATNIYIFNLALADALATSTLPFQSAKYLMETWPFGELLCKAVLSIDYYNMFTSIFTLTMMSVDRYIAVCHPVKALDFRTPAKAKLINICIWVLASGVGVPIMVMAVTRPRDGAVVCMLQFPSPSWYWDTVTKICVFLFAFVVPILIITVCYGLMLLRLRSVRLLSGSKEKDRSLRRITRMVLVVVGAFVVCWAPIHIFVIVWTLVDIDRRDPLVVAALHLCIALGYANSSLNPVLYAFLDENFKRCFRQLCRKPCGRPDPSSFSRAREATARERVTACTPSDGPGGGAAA

Consider `CCOC(=O)c1c(N)n(CCN2CCOCC2)c2nc3ccccc3nc12`, for which the inhibition was 3.09%.

On to `CC1=CC(=Cc2sc3ccccc3[n+]2C)C=C(C)O1`, for which the inhibition was -2.66%.

For the origin of these results see PubChem BioAssay AID504900 (The Scripps Research Institute Molecular Screening Center, 2011).
